Test results published in PubChem BioAssay (NCI).
Compounds without any hit were thinned out: in the full panel of roughly 83,000, 20% have a hit.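 Percent growth is the endpoint: 0 to 100 indicates growth inhibition (40 means 60% inhibition), 0 means no net growth, and negative values indicate cell death.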 Calls of active or inactive are those of the source.

Tested on: EKVX NSCLC
Test: NCI-60 one-dose screen, 48 h (100 = growth as untreated, 0 = no growth, -100 = all killed)
Settings: 10 µM
Method: Growth inhibition of the EKVX human Non-Small Cell Lung tumor cell line is measured as a screen for anti-cancer activity. Cells are grown in 96 well plates and exposed to the test compound for 48 hours. Compounds are tested at a single concentration, which is 10^-5 M for most compounds. The reported endpoint is percent growth (GI% or GIPRCNT), where numbers from 0 - 100% represent growth inhibition, and numbers from -100% - 0 represent cell death. For example, a value of 40 represents 60% growth inhibition. A value of 0 means no net growth occurred over the course of the experiment. A value of -40 indicates 40% of cells at the beginning of the experiment died by the end of the experiment. A value of -100 means all cells are dead at the end of the experiment.
NCI-60 Human Tumor Cell Lines Screen was performed using the standard one-dose NCI protocol, which is described in more detail at https://dtp.cancer.gov/discovery_development/nci-60/default.htm.
Compounds with GIPRCNT values below 10 were considered active. Activity score was based on GIPRCNT using the following formula: […]
Score is 0 for GIPRCNT values of 100 or above, 50 for GIPRCNT values of 0, and 100 for GIPRCNT values of -100.

Compound | growth
O=c1[nH][nH]c(=O)c2cc([N+](=O)[O-])ccc12 | 106% (inactive)
O=c1cc(-c2ccccc2)nc2cc(-c3ccco3)[nH]n12 | 89.7% (inactive)
COCCOCCCl | 112% (inactive)
CCOC(=O)c1coc(C(=O)OCC)c1C(=O)OCC | 100% (inactive)
c1cc[n+](C2c3ccccc3C([n+]3ccccc3)c3ccccc32)cc1 (stereo not given) | 48.3% (inactive)
O=[N+]([O-])c1ccc(-c2noc(-c3cccs3)n2)cc1 | 66.1% (inactive)
O=C(O)c1cc([N+](=O)[O-])ccc1Cl | 118% (inactive)
COC1=CC(=O)c2nc(Cl)ccc2C1=O | 74% (inactive)
c1ccc2c(N3CCCCC3)ncnc2c1 | 94% (inactive)
CNC(=S)NC(C)(C)C | 96.2% (inactive)
CCCNC(=O)c1ccc(S(N)(=O)=O)cc1 | 112% (inactive)
CCCCCCCCOC(=O)c1ccccn1 | 107% (inactive)
Cc1cccc(CO)c1 | 113% (inactive)
C=CCNc1ccccc1 | 108% (inactive)
O=C1Cc2ccccc2C(=O)O1 | 107% (inactive)
CC1=CC(=O)c2ccccc2C1=O | 114% (inactive)
N#Cc1ccc(NC(=O)Nc2cccc(C#N)c2)cc1 | 94.5% (inactive)
COC(=O)c1ccc(C(C)C)cc1 | 92.3% (inactive)
CC(=O)Nc1cccc(Cl)c1C | 101% (inactive)
O=C(c1ccc(Cl)cc1)c1ccccc1Cl | 96.9% (inactive)

Compound | growth
CCOC(=O)C(O)C(O)C(=O)OCC (stereo not given) | 111% (inactive)
Cc1cc(=O)[nH]c(NN=C2CCCC2)n1 | 107% (inactive)
CCC(C#N)(CC)c1ccccc1 | 105% (inactive)
C/C(=C\c1cc(Cl)ccc1OCC(=O)O)[N+](=O)[O-] | 98.2% (inactive)
O=C(O)c1cccc([N+](=O)[O-])c1 | 114% (inactive)
COc1ccc(C(O)c2ccccc2)cc1 (stereo not given) | 101% (inactive)
O=C(/C=C/C(=O)c1ccccc1)c1ccccc1 | 102% (inactive)
Cc1cc(O)ccc1O | 94.6% (inactive)
CCN(CC)c1ccc2nc3ccc(=[N+](CC)CC)cc-3oc2c1 | 8.19% (active)
O/N=C/c1ccc(O)cc1O | 102% (inactive)
CC1(C)N=C(N)N=C(N)N1c1cccc(Br)c1 | 45.1% (inactive)
CC(C)=C(NC(=O)c1ccccc1)C(=O)O | 118% (inactive)
CCN(CC)CCCC(C)Nc1ccnc(/C=C/c2ccc(Cl)cc2)c1 (stereo not given) | 50.5% (inactive)
CC(=O)OCC1OC(OC2=C(CC=C(C)C)C(=O)c3ccccc3C2=O)C(OC(C)=O)C(OC(C)=O)C1OC(C)=O (stereo not given) | 15.6% (inactive)
Cc1c(O)cccc1O | 106% (inactive)
CCn1c(=O)n(C)c2c(=O)n(C)c(=O)n(C)c21 | 103% (inactive)
COc1ccc(C2OC(N)=C(O)C2=O)cc1OC (stereo not given) | 94.3% (inactive)
CCCCNC1(C#N)CCN(Cc2ccccc2)CC1 | 95.5% (inactive)
CCC(=O)Oc1ccc(OC)cc1 | 104% (inactive)
C=CC(=O)OCCCCCCCC | 111% (inactive)
